Measured values published in publication PMC7862700, “An all-to-all approach to the identification of sequence-specific readers for epigenetic DNA modifications on cytosine”.

Legend:
Test in all cases: DAPPL (digital affinity profiling via proximity ligation, sequencing); 10 mM Tris-HCl pH 7.5, 50 mM NaCl, 1 mM DTT, 4% glycerol, room temperature, 30 min; GST-TFs on glutathione beads, 16-mer random dsDNA library, 0.1% formaldehyde crosslink after washing; high values mean tight binding
[1] = molecular target: T1, FLI1 (Homo sapiens, UniProt Q01543 1-452); conditions: protein: recombinant; tags: N-terminal GST; dsDNA, one strand shown
T1 sequence: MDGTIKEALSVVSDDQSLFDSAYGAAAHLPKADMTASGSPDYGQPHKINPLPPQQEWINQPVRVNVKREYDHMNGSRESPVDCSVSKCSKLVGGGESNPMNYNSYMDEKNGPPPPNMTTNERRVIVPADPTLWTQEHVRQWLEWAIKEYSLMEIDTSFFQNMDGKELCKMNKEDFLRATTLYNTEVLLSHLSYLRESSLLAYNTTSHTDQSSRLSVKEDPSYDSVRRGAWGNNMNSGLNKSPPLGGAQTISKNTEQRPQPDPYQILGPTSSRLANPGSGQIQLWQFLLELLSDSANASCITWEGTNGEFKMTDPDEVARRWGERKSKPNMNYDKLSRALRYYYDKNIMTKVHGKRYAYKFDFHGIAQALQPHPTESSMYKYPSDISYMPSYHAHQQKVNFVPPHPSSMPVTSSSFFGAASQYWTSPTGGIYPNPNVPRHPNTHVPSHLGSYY
In short: (§1)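 Beads coated with glutathione captured GST-fused human transcription factors that had been expressed in yeast, and the factors were then given DNA barcodes and pooled with a tag-only sample. The pools were incubated with 200 nmole of a random double-stranded 16-mer DNA library in Tris/NaCl/DTT/glycerol buffer for 30 min at room temperature, washed, crosslinked with 0.1% formaldehyde and proximity-ligated with BsaI/T4 ligase at 37 °C for 1 h. PCR amplification and Illumina NextSeq500 sequencing came last. Binding signal is each hexamer's read frequency for a factor divided by its frequency for the tag-only sample.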

[2] = molecular target: T2, ELK1 (Homo sapiens, UniProt P19419 1-428); conditions: protein: recombinant; tags: N-terminal GST; dsDNA, one strand shown
T2 sequence: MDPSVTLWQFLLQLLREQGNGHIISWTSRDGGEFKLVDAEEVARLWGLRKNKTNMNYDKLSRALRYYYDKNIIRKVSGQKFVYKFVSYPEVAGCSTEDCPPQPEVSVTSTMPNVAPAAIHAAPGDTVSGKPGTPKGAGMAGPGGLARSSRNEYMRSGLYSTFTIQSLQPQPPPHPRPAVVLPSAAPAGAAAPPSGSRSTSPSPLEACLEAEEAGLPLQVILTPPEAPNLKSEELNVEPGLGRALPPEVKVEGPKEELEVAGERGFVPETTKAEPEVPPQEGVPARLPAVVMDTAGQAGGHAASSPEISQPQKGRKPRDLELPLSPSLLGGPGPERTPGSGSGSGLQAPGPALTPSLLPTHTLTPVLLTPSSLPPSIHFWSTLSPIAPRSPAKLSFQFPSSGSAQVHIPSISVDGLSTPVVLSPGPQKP
In short: as §1

[3] = molecular target: T3, GABPA (Homo sapiens, UniProt Q06546 1-454); conditions: protein: recombinant; tags: N-terminal GST; dsDNA, one strand shown
T3 sequence: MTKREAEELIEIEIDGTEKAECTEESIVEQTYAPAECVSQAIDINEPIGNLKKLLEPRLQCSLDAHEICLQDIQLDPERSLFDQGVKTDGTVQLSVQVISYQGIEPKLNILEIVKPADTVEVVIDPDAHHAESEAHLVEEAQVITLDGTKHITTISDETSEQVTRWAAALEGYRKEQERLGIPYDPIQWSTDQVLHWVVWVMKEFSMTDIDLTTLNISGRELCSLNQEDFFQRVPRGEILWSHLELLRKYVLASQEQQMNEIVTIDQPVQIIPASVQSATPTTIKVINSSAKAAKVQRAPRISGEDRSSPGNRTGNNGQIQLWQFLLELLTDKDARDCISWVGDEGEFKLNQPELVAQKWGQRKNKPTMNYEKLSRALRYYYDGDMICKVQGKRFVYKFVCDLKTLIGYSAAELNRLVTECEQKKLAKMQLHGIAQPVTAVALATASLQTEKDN
In short: as §1

[4] = molecular target: T4, ERG (Homo sapiens, UniProt P11308 1-479); conditions: protein: recombinant; tags: N-terminal GST; dsDNA, one strand shown
T4 sequence: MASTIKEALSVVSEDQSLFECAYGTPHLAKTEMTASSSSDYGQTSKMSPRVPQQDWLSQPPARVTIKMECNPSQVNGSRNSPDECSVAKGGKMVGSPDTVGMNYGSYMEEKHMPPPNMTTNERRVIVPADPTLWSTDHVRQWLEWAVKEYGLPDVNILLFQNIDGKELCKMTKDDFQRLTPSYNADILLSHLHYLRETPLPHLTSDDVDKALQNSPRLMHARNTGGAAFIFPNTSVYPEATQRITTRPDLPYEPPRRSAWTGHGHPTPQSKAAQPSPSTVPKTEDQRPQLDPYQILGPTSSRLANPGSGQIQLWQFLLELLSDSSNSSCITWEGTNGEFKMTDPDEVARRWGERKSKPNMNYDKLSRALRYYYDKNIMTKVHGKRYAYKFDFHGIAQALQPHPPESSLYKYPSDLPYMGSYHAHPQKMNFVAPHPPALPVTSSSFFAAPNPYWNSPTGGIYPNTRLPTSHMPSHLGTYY
In short: as §1

[5] = molecular target: ELF1 (Homo sapiens, UniProt P32519 1-619); conditions: protein: recombinant; tags: N-terminal GST; dsDNA, one strand shown
In short: as §1

[6] = molecular target: T5, EHF (Homo sapiens, UniProt Q9NZC4 1-300); conditions: protein: recombinant; tags: N-terminal GST; dsDNA, one strand shown
T5 sequence: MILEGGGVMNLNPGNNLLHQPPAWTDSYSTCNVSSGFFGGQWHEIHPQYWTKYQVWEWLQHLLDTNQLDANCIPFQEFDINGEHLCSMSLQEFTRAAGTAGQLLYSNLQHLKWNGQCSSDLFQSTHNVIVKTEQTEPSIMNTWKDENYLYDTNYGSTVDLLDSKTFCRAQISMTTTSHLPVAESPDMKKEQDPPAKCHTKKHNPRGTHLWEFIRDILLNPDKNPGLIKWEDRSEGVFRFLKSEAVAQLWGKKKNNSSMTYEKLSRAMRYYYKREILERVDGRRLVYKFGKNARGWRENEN
In short: as §1

[7] = molecular target: SPI1 (Homo sapiens, UniProt P17947 1-270); conditions: protein: recombinant; tags: N-terminal GST; dsDNA, one strand shown
In short: as §1

[8] = molecular target: SPIB (Homo sapiens, UniProt Q01892 1-262); conditions: protein: recombinant; tags: N-terminal GST; dsDNA, one strand shown
In short: as §1

[9] = molecular target: T6, ELK3 (Homo sapiens, UniProt P41970 1-407); conditions: protein: recombinant; tags: N-terminal GST; dsDNA, one strand shown
T6 sequence: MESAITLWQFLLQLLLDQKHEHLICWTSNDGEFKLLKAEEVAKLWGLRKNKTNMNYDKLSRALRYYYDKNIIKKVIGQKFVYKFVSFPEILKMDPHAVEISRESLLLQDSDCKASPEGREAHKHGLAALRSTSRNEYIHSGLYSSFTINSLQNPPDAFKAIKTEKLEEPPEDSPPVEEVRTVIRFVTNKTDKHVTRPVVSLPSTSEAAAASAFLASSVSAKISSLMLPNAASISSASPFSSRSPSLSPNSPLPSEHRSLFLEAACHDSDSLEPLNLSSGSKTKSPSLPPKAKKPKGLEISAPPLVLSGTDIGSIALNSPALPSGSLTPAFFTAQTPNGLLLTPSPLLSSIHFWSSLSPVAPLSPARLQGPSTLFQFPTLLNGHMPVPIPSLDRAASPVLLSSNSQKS
In short: as §1

[10] = molecular target: T7, FEV (Homo sapiens, UniProt Q99581 1-238); conditions: protein: recombinant; tags: N-terminal GST; dsDNA, one strand shown
T7 sequence: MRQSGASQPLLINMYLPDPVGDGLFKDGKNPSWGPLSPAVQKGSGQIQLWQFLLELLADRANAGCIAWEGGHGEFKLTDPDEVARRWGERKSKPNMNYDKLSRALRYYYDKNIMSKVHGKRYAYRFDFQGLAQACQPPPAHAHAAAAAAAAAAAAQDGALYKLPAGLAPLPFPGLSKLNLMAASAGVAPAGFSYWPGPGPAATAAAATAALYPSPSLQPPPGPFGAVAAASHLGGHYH
In short: as §1

[11] = molecular target: ETV5 (Homo sapiens, UniProt P41161 1-510); conditions: protein: recombinant; tags: N-terminal GST; dsDNA, one strand shown
In short: as §1

[12] = molecular target: HSF1 (Homo sapiens, UniProt Q00613 1-529); conditions: protein: recombinant; tags: N-terminal GST; chain copies: 3; dsDNA, one strand shown
In short: as §1

[13] = molecular target: T8, SPIC (Homo sapiens, UniProt Q8N5J4 1-248); conditions: protein: recombinant; tags: N-terminal GST; dsDNA, one strand shown
T8 sequence: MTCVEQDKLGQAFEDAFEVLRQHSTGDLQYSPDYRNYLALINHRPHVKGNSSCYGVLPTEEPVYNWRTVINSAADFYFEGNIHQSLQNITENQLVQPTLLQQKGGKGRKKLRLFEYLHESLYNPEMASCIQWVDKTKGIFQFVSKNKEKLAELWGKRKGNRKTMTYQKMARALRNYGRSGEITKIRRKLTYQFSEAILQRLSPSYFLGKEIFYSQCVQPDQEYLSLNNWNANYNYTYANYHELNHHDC
In short: as §1

[14] = molecular target: ELF4 (Homo sapiens, UniProt Q99607 1-663); conditions: protein: recombinant; tags: N-terminal GST; dsDNA, one strand shown
In short: as §1

[15] = molecular target: T9, ELK4 (Homo sapiens, UniProt P28324-2 1-405); conditions: protein: recombinant; tags: N-terminal GST; dsDNA, one strand shown
T9 sequence: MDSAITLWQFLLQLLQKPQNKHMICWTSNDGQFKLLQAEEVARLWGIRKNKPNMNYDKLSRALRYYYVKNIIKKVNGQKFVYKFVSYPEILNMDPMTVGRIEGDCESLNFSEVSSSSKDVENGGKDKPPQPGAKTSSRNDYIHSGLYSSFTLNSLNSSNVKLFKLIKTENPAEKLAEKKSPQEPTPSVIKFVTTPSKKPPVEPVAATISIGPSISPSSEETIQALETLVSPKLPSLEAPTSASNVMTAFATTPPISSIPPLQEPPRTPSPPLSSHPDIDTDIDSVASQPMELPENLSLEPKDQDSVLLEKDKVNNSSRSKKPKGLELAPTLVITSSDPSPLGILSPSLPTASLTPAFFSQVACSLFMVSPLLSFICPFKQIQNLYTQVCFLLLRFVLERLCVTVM
In short: as §1

[16] = molecular target: T10, ETV2 (Homo sapiens, UniProt O00321 1-342); conditions: protein: recombinant; tags: N-terminal GST; dsDNA, one strand shown
T10 sequence: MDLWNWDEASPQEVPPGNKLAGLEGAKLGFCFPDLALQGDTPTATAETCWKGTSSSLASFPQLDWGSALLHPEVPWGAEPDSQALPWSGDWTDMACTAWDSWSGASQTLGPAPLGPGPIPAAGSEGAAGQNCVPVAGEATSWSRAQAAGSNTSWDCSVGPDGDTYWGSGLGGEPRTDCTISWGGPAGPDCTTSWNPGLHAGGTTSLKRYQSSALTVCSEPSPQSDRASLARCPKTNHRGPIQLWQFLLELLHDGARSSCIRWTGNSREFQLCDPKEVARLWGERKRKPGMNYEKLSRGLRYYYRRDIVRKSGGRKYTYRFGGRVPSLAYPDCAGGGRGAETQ
In short: as §1

[17] = molecular target: T11, ELF3 (Homo sapiens, UniProt P78545 1-371); conditions: protein: recombinant; tags: N-terminal GST; dsDNA, one strand shown
T11 sequence: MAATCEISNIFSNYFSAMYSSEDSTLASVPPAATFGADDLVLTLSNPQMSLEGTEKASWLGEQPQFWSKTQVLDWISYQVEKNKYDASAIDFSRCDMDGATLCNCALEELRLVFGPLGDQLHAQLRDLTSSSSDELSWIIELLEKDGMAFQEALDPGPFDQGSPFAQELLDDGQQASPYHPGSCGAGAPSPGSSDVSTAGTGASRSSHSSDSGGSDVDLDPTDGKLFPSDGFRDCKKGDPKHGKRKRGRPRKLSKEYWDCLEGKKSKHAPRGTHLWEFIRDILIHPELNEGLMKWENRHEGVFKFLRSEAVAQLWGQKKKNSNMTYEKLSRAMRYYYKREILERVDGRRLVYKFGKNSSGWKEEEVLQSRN
In short: as §1

[18] = molecular target: CRX (Homo sapiens, UniProt O43186 1-299); conditions: protein: recombinant; tags: N-terminal GST; dsDNA, one strand shown
In short: as §1

[19] = molecular target: ETV1 (Homo sapiens, UniProt P50549 1-477); conditions: protein: recombinant; tags: N-terminal GST; dsDNA, one strand shown
In short: as §1

SPIB, sequence (Q01892 whole entry): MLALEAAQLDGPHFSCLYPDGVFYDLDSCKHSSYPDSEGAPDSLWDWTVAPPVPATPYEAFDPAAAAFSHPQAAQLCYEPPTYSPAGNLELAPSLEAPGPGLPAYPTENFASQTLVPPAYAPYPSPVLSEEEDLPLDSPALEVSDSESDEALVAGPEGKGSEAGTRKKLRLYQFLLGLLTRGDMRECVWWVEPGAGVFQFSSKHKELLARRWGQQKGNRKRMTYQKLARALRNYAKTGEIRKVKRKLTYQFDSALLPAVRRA
ELF4, sequence (Q99607 whole entry): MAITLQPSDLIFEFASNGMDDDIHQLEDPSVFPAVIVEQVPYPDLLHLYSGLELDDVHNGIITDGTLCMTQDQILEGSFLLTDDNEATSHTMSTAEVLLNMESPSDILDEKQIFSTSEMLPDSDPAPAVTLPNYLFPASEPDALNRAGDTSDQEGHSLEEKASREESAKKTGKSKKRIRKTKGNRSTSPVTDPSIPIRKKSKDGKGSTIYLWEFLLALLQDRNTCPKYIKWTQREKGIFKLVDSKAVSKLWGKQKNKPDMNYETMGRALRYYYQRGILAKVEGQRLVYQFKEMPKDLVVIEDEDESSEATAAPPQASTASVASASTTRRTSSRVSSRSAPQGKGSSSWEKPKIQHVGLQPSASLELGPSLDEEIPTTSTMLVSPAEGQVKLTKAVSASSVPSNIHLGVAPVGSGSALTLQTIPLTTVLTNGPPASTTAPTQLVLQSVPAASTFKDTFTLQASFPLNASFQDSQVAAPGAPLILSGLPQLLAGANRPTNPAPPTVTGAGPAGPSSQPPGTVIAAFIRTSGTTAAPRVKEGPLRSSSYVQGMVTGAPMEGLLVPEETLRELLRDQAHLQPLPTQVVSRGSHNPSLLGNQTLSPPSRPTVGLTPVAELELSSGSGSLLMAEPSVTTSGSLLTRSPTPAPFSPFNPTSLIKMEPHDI
ETV5, sequence (P41161 whole entry): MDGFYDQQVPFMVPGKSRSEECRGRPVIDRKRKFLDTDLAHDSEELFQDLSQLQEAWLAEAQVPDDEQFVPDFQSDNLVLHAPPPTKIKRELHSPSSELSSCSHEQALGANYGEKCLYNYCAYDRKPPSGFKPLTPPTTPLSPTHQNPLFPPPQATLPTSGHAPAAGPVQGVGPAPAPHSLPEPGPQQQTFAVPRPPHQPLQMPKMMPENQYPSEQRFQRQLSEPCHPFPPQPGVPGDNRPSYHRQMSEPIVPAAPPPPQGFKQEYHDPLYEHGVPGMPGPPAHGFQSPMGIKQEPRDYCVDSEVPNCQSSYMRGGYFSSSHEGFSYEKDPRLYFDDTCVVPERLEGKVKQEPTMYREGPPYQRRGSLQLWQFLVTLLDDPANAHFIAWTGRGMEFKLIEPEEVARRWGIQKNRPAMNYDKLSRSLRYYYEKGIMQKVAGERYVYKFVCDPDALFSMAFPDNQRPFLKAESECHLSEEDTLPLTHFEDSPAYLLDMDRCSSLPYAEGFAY
ELF1, sequence (P32519 whole entry): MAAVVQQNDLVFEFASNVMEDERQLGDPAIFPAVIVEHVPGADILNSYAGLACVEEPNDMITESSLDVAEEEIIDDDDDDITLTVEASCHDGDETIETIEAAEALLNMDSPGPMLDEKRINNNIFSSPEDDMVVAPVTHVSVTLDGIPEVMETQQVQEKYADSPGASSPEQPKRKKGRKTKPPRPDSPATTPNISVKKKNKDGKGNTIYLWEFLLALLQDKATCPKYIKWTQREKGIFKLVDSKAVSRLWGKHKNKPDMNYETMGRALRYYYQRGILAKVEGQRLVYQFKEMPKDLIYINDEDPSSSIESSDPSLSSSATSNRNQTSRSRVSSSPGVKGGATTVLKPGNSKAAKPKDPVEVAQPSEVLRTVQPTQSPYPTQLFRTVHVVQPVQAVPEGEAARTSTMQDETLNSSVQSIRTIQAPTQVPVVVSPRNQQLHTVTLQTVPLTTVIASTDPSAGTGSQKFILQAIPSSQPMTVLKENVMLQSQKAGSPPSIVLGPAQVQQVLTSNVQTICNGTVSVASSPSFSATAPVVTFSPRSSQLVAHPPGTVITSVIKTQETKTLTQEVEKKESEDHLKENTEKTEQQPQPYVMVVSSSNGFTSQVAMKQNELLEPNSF
HSF1, sequence (Q00613 whole entry): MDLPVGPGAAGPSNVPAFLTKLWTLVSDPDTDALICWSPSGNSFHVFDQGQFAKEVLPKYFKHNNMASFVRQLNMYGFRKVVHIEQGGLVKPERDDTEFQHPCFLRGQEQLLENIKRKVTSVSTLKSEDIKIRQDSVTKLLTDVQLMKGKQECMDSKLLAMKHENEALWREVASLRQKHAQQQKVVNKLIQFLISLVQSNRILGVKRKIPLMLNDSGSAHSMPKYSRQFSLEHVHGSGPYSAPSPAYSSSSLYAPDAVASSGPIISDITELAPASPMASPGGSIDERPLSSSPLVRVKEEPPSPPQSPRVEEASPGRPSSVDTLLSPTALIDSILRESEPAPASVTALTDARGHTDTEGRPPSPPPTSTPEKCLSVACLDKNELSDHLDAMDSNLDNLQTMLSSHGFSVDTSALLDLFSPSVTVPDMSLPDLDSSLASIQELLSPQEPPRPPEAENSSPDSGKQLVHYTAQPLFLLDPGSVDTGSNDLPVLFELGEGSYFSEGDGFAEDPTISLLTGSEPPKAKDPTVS
ETV1, sequence (P50549 whole entry): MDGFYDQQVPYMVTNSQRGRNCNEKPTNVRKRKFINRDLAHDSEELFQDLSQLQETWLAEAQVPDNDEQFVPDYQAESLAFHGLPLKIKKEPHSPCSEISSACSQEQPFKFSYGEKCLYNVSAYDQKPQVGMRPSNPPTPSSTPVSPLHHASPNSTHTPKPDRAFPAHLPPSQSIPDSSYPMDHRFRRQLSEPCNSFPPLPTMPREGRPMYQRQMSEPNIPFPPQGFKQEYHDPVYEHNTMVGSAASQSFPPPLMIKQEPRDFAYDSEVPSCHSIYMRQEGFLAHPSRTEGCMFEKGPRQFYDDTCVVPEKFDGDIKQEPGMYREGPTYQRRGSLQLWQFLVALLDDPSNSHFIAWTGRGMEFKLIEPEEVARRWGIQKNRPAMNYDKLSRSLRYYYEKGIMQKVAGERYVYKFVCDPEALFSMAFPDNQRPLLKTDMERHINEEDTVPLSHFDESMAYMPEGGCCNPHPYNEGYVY
CRX, sequence (O43186 whole entry): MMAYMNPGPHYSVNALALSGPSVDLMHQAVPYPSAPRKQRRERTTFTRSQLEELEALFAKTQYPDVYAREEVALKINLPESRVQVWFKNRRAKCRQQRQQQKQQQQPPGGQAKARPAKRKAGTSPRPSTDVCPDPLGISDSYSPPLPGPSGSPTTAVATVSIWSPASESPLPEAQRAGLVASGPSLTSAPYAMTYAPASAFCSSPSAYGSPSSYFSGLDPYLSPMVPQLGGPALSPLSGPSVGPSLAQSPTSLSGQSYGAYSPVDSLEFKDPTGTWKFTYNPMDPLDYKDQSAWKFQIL

With GACTCC the binding signal [1] was 1.35 fold enrichment (6-mer frequency, TF over GST control), the binding signal [2] was 1.23 fold enrichment (6-mer frequency, TF over GST control) and the binding signal [3] was 1.29 fold enrichment (6-mer frequency, TF over GST control). The binding signal [4] was 1.3 fold enrichment (6-mer frequency, TF over GST control), the binding signal [5] was 1.35 fold enrichment (6-mer frequency, TF over GST control) and the binding signal [6] was 1.37 fold enrichment (6-mer frequency, TF over GST control). The binding signal [7] was 1.35 fold enrichment (6-mer frequency, TF over GST control), the binding signal [8] was 1.38 fold enrichment (6-mer frequency, TF over GST control) and the binding signal [9] was 1.25 fold enrichment (6-mer frequency, TF over GST control). The binding signal [10] was 1.32 fold enrichment (6-mer frequency, TF over GST control), the binding signal [11] was 1.27 fold enrichment (6-mer frequency, TF over GST control) and the binding signal [12] was 1.05 fold enrichment (6-mer frequency, TF over GST control). For the same sequence, the binding signal [13] was 1.34 fold enrichment (6-mer frequency, TF over GST control), the binding signal [14] was 1.43 fold enrichment (6-mer frequency, TF over GST control) and the binding signal [15] was 1.12 fold enrichment (6-mer frequency, TF over GST control). For the same sequence, the binding signal [16] was 1.26 fold enrichment (6-mer frequency, TF over GST control), the binding signal [17] was 1.25 fold enrichment (6-mer frequency, TF over GST control) and the binding signal [18] was 1.02 fold enrichment (6-mer frequency, TF over GST control). The binding signal [19] was 1.29 fold enrichment (6-mer frequency, TF over GST control).
